{"source": "the supplement of paper PMC6555819"}
{"test_system": "FXR:RXRa (NR concentration 270 nM, RXRa partner concentration 90 nM)", "experiment": "PBM binding z-score (relative to random genomic background probes); higher = stronger binding; sequences stand for … in GC…GCGATTGACAGCGTAGAATGAAGG", "how_it_was_run": "(§1)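 Binding buffer was PBS pH 7.4 with 2% milk, 0.02% Triton X-100, 1 mM DTT, 0.2 mg/mL BSA and 0.4 mg/ml salmon testes DNA. In it, ligand-free nuclear receptor dimers were incubated 1 h on custom Agilent 4×180K protein-binding microarrays carrying double-stranded probes. Antibodies against each partner (one per run) detected binding, and z-scores were calculated against random background probes after regression normalization of scanned fluorescence.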"}
{"sequence": "ACTCGGAGGACAAGGGTCAGAGCTACGCCAGTGA", "PBM binding z-score": 2}
{"sequence": "AGAATTAGGTTATACGTAGATCAGGGAAGAAAGT", "PBM binding z-score": 0.495}
{"sequence": "ATATGTAGGTTATCGGTTCATTCAGTTTGCGCAT", "PBM binding z-score": 1.28}
{"sequence": "TCTGCTAGGTCAGTTGGTAAGCTAACGAGCTGCC", "PBM binding z-score": 0.91}
{"sequence": "ACTAGCAGGCCAAGGGTCACTCAGGATTAGTCCG", "PBM binding z-score": 2.7}
{"sequence": "CCTAGAAGGCCAGGGTCACTCAAGCATTTCGCTT", "PBM binding z-score": 2.51}
{"sequence": "ATCTCTAGGTAAAGTTCAGTGTAAGATCGATAGA", "PBM binding z-score": 1.55}
{"sequence": "CTAACTAGGTCAAGGACAGTGAATCTCCGCACGC", "PBM binding z-score": 3.07}
{"sequence": "ACTATTAGGTGACTTAGGGCAACCGATACGACGC", "PBM binding z-score": 0.616}
{"sequence": "CCTACTGGGCCAAAAAGATCATTGATGCCGATAA", "PBM binding z-score": -0.2}
{"sequence": "CCAGACAGGTGAAAGGTAACTCGGTCTGGTACGC", "PBM binding z-score": 0.495}
{"sequence": "TCTAGTTGGTCAAAGGTCACACATTCGAAATGCG", "PBM binding z-score": 6.04}
{"sequence": "TCTAGTTGGTCGAAGGTCACACACTCGAAATGCG", "PBM binding z-score": 2.91}
{"sequence": "ATCTCTAGCTAACCAAGTTCAGTGAATGCCGAAC", "PBM binding z-score": -0.0786}
{"sequence": "CGTCCAAGGTCAGCAAGTCAGTGAAAGCGACGTG", "PBM binding z-score": 4.99}
{"sequence": "ATCGAAAGGTCGATGTGAGTATAGAGAAAGGGAA", "PBM binding z-score": 3.06}
{"sequence": "TTACCAAGGTGAACGTCGTTGATCCCTCTGTAGA", "PBM binding z-score": 0.766}
{"sequence": "AGAACGAGGGCACGCTGAGTTGATAGCAGAGTAG", "PBM binding z-score": 0.783}
{"sequence": "CATACAGGGTCAGCTAGGCGAGAGTAGGGACGGC", "PBM binding z-score": 4.5}
{"sequence": "CGTCCATGGTCAATGCTAGGTCAGTGAAAGCATT", "PBM binding z-score": 0.15}
{"sequence": "CCGACTGGTGCAGAAAGGTTACCATACCATCCGG", "PBM binding z-score": 0.086}
{"sequence": "ATACGTAGGTTAGCTGGGGTCATTCAGACTAGGC", "PBM binding z-score": 5.03}
{"sequence": "TCTAGTTGGTCACGGTGGTCACACACGACGGGTA", "PBM binding z-score": -0.0806}
{"sequence": "ATATGTAGGTTAAGGGTTATTCAGGTTGGTTCGC", "PBM binding z-score": 2.31}
{"sequence": "TCTGCTACGTCAGTTGGTCAGCTAACGAGCTGCC", "PBM binding z-score": -1.7}
{"sequence": "TCATATAGGTAAACAGGGGAAAGTCCGTAAGTTA", "PBM binding z-score": 1.29}
{"sequence": "ACTATTAGTTGAGACGAGGGCAACCGCTAGGTTG", "PBM binding z-score": 0.861}
{"sequence": "TCTCTGAGGACACGAAAGGTCAGAGCTCGACATC", "PBM binding z-score": 3.12}
{"sequence": "CCTAATGGGCCACGAAAGGTCATTGATTCAGTGA", "PBM binding z-score": 3.91}
{"sequence": "TCTAGTTGGTCAAAGGTCACACGCTCGAAATGCG", "PBM binding z-score": 6.24}
{"sequence": "CCTATTGGGCCATCAGGTCATTGATATCAACGTT", "PBM binding z-score": 1.84}
{"sequence": "TGAATGAGGTTAAAGAGCAGGGAACGTGGCGTCG", "PBM binding z-score": 2.98}
{"sequence": "GTTCGGAGGACAAGGTCAGAGCTTTGTCCGTAGA", "PBM binding z-score": 1.57}
{"sequence": "TCATATAGGTAATACAGGTGAAAGCCGGCATCTA", "PBM binding z-score": 0.854}
{"sequence": "GCTTACGGGTCAAAGGTTATTGCATGAATAGAAT", "PBM binding z-score": 7.79}
{"sequence": "TCTAGTAGGTTACCAATGGGGCATTCAGCTTTCT", "PBM binding z-score": 0.412}
{"sequence": "CGAACGATGGCATGAGTTGATAGCAAATGCCGAT", "PBM binding z-score": -0.377}
{"sequence": "CCGACTGGGGCCGAAAGGTTACCATACCATCCGG", "PBM binding z-score": 0.707}
{"sequence": "CGTCCAAGGTCAAAGGTCAGTTAAGAGATGACGG", "PBM binding z-score": 8.43}
{"sequence": "CCTAGCAGGCCAGGGTCACTCAAGCATTTCGCTT", "PBM binding z-score": 2.38}
{"test_system": "LXRa:RXRa (NR concentration 270 nM, RXRa partner concentration 90 nM)", "experiment": "PBM binding z-score (relative to random genomic background probes); higher = stronger binding; sequences stand for … in GC…GCGATTGACAGCGTAGAATGAAGG", "how_it_was_run": "as §1"}
{"sequence": "ACTCGGAGGACAAGGGTCAGAGCTACGCCAGTGA", "PBM binding z-score": 1.9}
{"sequence": "AGAATTAGGTTATACGTAGATCAGGGAAGAAAGT", "PBM binding z-score": 0.704}
{"sequence": "ATATGTAGGTTATCGGTTCATTCAGTTTGCGCAT", "PBM binding z-score": 1.84}
{"sequence": "TCTGCTAGGTCAGTTGGTAAGCTAACGAGCTGCC", "PBM binding z-score": 0.626}
{"sequence": "ACTAGCAGGCCAAGGGTCACTCAGGATTAGTCCG", "PBM binding z-score": 2.61}
{"sequence": "CCTAGAAGGCCAGGGTCACTCAAGCATTTCGCTT", "PBM binding z-score": 1.79}
{"sequence": "ATCTCTAGGTAAAGTTCAGTGTAAGATCGATAGA", "PBM binding z-score": 2.13}
{"sequence": "CTAACTAGGTCAAGGACAGTGAATCTCCGCACGC", "PBM binding z-score": 2.43}
{"sequence": "ACTATTAGGTGACTTAGGGCAACCGATACGACGC", "PBM binding z-score": 0.424}
{"sequence": "CCTACTGGGCCAAAAAGATCATTGATGCCGATAA", "PBM binding z-score": -0.313}
{"sequence": "CCAGACAGGTGAAAGGTAACTCGGTCTGGTACGC", "PBM binding z-score": 0.577}
{"sequence": "TCTAGTTGGTCAAAGGTCACACATTCGAAATGCG", "PBM binding z-score": 5.54}
{"sequence": "TCTAGTTGGTCGAAGGTCACACACTCGAAATGCG", "PBM binding z-score": 3.2}
{"sequence": "ATCTCTAGCTAACCAAGTTCAGTGAATGCCGAAC", "PBM binding z-score": 0.353}
{"sequence": "CGTCCAAGGTCAGCAAGTCAGTGAAAGCGACGTG", "PBM binding z-score": 3.1}
{"sequence": "ATCGAAAGGTCGATGTGAGTATAGAGAAAGGGAA", "PBM binding z-score": 2.82}
{"sequence": "TTACCAAGGTGAACGTCGTTGATCCCTCTGTAGA", "PBM binding z-score": 0.802}
{"sequence": "AGAACGAGGGCACGCTGAGTTGATAGCAGAGTAG", "PBM binding z-score": 0.47}
{"sequence": "CATACAGGGTCAGCTAGGCGAGAGTAGGGACGGC", "PBM binding z-score": 2.84}
{"sequence": "CGTCCATGGTCAATGCTAGGTCAGTGAAAGCATT", "PBM binding z-score": 0.428}
{"sequence": "CCGACTGGTGCAGAAAGGTTACCATACCATCCGG", "PBM binding z-score": 0.429}
{"sequence": "ATACGTAGGTTAGCTGGGGTCATTCAGACTAGGC", "PBM binding z-score": 5.91}
{"sequence": "TCTAGTTGGTCACGGTGGTCACACACGACGGGTA", "PBM binding z-score": 0.249}
{"sequence": "ATATGTAGGTTAAGGGTTATTCAGGTTGGTTCGC", "PBM binding z-score": 3.16}
{"sequence": "TCTGCTACGTCAGTTGGTCAGCTAACGAGCTGCC", "PBM binding z-score": -0.859}
{"sequence": "TCATATAGGTAAACAGGGGAAAGTCCGTAAGTTA", "PBM binding z-score": 1.09}
{"sequence": "ACTATTAGTTGAGACGAGGGCAACCGCTAGGTTG", "PBM binding z-score": 0.155}
{"sequence": "TCTCTGAGGACACGAAAGGTCAGAGCTCGACATC", "PBM binding z-score": 3.53}
{"sequence": "CCTAATGGGCCACGAAAGGTCATTGATTCAGTGA", "PBM binding z-score": 5.44}
{"sequence": "TCTAGTTGGTCAAAGGTCACACGCTCGAAATGCG", "PBM binding z-score": 5.77}
{"sequence": "CCTATTGGGCCATCAGGTCATTGATATCAACGTT", "PBM binding z-score": 1.28}
{"sequence": "TGAATGAGGTTAAAGAGCAGGGAACGTGGCGTCG", "PBM binding z-score": 2.56}
{"sequence": "GTTCGGAGGACAAGGTCAGAGCTTTGTCCGTAGA", "PBM binding z-score": 1.48}
{"sequence": "TCATATAGGTAATACAGGTGAAAGCCGGCATCTA", "PBM binding z-score": 1.36}
{"sequence": "GCTTACGGGTCAAAGGTTATTGCATGAATAGAAT", "PBM binding z-score": 5.75}
{"sequence": "TCTAGTAGGTTACCAATGGGGCATTCAGCTTTCT", "PBM binding z-score": 1.74}
{"sequence": "CGAACGATGGCATGAGTTGATAGCAAATGCCGAT", "PBM binding z-score": -0.686}
{"sequence": "CCGACTGGGGCCGAAAGGTTACCATACCATCCGG", "PBM binding z-score": 0.858}
{"sequence": "CGTCCAAGGTCAAAGGTCAGTTAAGAGATGACGG", "PBM binding z-score": 6.95}
{"sequence": "CCTAGCAGGCCAGGGTCACTCAAGCATTTCGCTT", "PBM binding z-score": 1.67}
